Laboratory results: PubChem BioAssay (NCATS)
Inconclusive results are not listed. Active and inactive are the calls of the source. Calls come from the whole dose curve; as a rule, active = well fitted curve in the direction sought with a large enough effect; inconclusive = small, poorly fitted or top-dose-only effect, or another doubt; inactive = no such curve, though single readings can be large; an effect the other way counts as inactive or inconclusive.

How the values were obtained:
[1] = P-glycoprotein substrates identified in KB-8-5-11 adenocarcinoma cell line, qHTS therapeutic library screen (AID 1346987); note: nearly all actives have a fitted effect of over 65% in size; note: potency is the fitted concentration of half-maximal effect
Outline: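 Human cervical adenocarcinoma KB-8-5-11 cells, selected in colchicine to over-express P-gp and assayed without it, were exposed for 72 h to titrated compounds. An ATP-based luminescent viability signal gave AC50.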

[2] = Primary qHTS for inhibitors of nuclear receptor binding SET domain protein 2 (NSD2) in an isogenic RCH-ACV NSD2 p.E1099K mutant (9B) (AID 1645876); note: nearly all actives have a fitted effect of over 70% in size; note: potency is the fitted concentration of half-maximal effect
[3] = biological target: Glutathione peroxidase 1 (Homo sapiens) (UniProt P07203); assay: Primary qHTS Assay for Inhibitors of Recombinant Selenoprotein Glutathione Peroxidase 1 (GPX1) (AID 1845191); note: nearly all actives have a fitted effect of over 65% in size; note: potency is the fitted concentration of half-maximal effect
Outline: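 GR-coupled readout: NADPH consumption tracked by fluorescence, ex 340/em 450 nm, at t=0 and after 15 min at RT. Final mix 10 nM GPX1, 1 mM GSH, 0.5 mM CHP, 0.5 mM NADPH, 100 nM GR, 0.01% BSA, following 30 min enzyme–compound preincubation.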

[4] = biological target: Phospholipid hydroperoxide glutathione peroxidase GPX4 (Homo sapiens) (UniProt P36969); assay: Primary qHTS Assay for Inhibitors of Recombinant Selenoprotein Glutathione Peroxidase 4 (GPX4) (AID 1845192); note: % is set by controls: 0 for no effect and ±100 for the full control effect; nearly all actives have a fitted effect of over 65% in size
Outline: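 Steps: GPX4 plus compound, 30 min RT; add GR/GSH/NADPH master mix; start with cumene hydroperoxide; read 340/450 nm fluorescence at 0 and 15 min. Finals were 200 nM GPX4, 1 mM GSH, 0.5 mM CHP, 0.5 mM NADPH, 100 nM GR.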

[5] = biological target: Luciferin 4-monooxygenase (Photinus pyralis) (UniProt P08659); assay: Primary firefly luciferase (FLuc) qHTS assay for identification of artifact compounds. (AID 1845220); conditions: outcome: dose series up to 54.1 µM unless noted;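 note: plate controls were DMSO vehicle for no effect and no enzyme for full effect; nearly all actives have a fitted effect of over 60% in size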
Outline: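 Enzymatic FLuc inhibition assay: compounds pre-exposed to luciferin/ATP (10 uM each) for 15 min, then purified P. pyralis enzyme at 10 nM added. Read-out: luminescence at 5 min.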

[6] = system: Nanoluciferase (engineered Oplophorus gracilirostris luciferase); assay: Primary Nanoluciferase (NLuc) qHTS assay for identification of artifact compounds. (AID 1845222);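 note: NLuc secreted into diluted conditioned medium of S16 cells; 0% = DMSO and -100% = no enzyme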
Outline: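 S16 cell supernatant NLuc, 1:55; cpds qHTS; 15 min RT dark; Nano-Glo substrate 1:100, 5 min; luminescence; Hill fit of % inhibition.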

CRL-7250 = normal cell line; assay: Cytotoxic Profiling of Annotated Libraries Using Quantitative High-Throughput Screening (AID 1296008); conditions: Five cell lines viability, CellTiter-Glo ATP luminescence, 48-72 h; max response: hits give low values; note: nearly all actives have a fitted effect of over 60% in size; note: potency is the fitted concentration of half-maximal effect; for max response: % is set by controls: 0 for no effect and ±100 for the full control effect
Outline: (§1)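 Cells exposed to compounds for 48 or 72 hr at 37 degrees Celsius. Viability read as ATP-coupled luminescence with CellTiter-Glo after 10 min at room temperature.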

HEK293 = assay: as above; conditions: Five cell lines viability, CellTiter-Glo ATP luminescence, 48-72 h; max response: hits give low values
Outline: as §1

HaCat = assay: as above; conditions: Five cell lines viability, CellTiter-Glo ATP luminescence, 48-72 h; max response: hits give low values
Outline: as §1

NIH3T3 = assay: as above; conditions: Five cell lines viability, CellTiter-Glo ATP luminescence, 48-72 h; max response: hits give low values
Outline: as §1

C33A = assay: Primary qHTS to identify gynecologic anti-cancer compounds using libraries of approved drugs and bioactive compounds (AID 1345084); conditions: Gynecologic cancer cell panel viability, ATPlite luminescence, 48 h; series mostly up to 57.5 µM; note: nearly all actives have a fitted effect of over 55% in size; note: potency is the fitted concentration of half-maximal effect
Outline: (§2)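 Luminescence from the ATPlite ATP-monitoring reagent indicates viable cell number; lower signal means cytotoxicity. Cells received compound 16 h after seeding and were exposed for 48 h across five concentrations.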

CASKI = assay: as above; conditions: Gynecologic cancer cell panel viability, ATPlite luminescence, 48 h; series mostly up to 57.5 µM
Outline: as §2

Es-2 = assay: as above; conditions: Gynecologic cancer cell panel viability, ATPlite luminescence, 48 h; series mostly up to 57.5 µM
Outline: as §2

HeLa = assay: as above; conditions: Gynecologic cancer cell panel viability, ATPlite luminescence, 48 h; series mostly up to 57.5 µM
Outline: as §2

Hek293T = assay: as above; conditions: Gynecologic cancer cell panel viability, ATPlite luminescence, 48 h, control line for the selectivity index; series mostly up to 57.5 µM
Outline: as §2

OV90 = assay: as above; conditions: Gynecologic cancer cell panel viability, ATPlite luminescence, 48 h; series mostly up to 57.5 µM
Outline: as §2

PA-1 = assay: as above; conditions: Gynecologic cancer cell panel viability, ATPlite luminescence, 48 h; series mostly up to 57.5 µM
Outline: as §2

Tov-21-G = assay: as above; conditions: Gynecologic cancer cell panel viability, ATPlite luminescence, 48 h; series mostly up to 57.5 µM
Outline: as §2

Tov112D = assay: as above; conditions: Gynecologic cancer cell panel viability, ATPlite luminescence, 48 h; series mostly up to 57.5 µM
Outline: as §2

[7] = Primary qHTS for inhibitors of nuclear receptor binding SET domain protein 2 (NSD2) in an RCH-ACV wild type WT cells (2C) (AID 1645877); note: nearly all actives have a fitted effect of over 70% in size; note: potency is the fitted concentration of half-maximal effect

Sequence of Phospholipid hydroperoxide glutathione peroxidase GPX4 (Homo sapiens) (P36969 whole entry, looked up): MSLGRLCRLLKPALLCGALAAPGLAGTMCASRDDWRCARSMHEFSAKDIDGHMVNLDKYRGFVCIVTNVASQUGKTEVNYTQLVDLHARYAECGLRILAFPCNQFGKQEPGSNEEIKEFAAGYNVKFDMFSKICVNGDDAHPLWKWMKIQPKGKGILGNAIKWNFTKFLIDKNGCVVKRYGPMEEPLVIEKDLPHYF
Sequence of Glutathione peroxidase 1 (Homo sapiens) (P07203 whole entry, looked up): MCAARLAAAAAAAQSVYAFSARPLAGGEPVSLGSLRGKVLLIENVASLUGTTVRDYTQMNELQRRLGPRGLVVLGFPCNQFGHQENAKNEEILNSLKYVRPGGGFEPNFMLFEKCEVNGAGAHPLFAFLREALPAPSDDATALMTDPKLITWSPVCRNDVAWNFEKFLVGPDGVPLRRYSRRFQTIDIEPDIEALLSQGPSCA

C1=C(c2cnc[nH]2)c2ccsc2CC1
inactive: Potency [1] | Potency [2] | Potency [4] | outcome [5] | Potency [6] | max response (CRL-7250) 4.29% | max response (HEK293) -1.06% | outcome (HaCat) | max response (NIH3T3) -2.31% | Potency (C33A) | Potency (CASKI) | Potency (Es-2) | Potency (HeLa) | Potency (Hek293T) | Potency (OV90) | Potency (PA-1) | Potency (Tov-21-G) | Potency (Tov112D)
active: Potency [3] 20200 nM

O=C1N[C@@H](Cc2ccccc2)CN2CCCC[C@@H]12
inactive: Potency [1] | Potency [2] | Potency [7] | Potency [3] | Potency [4] | outcome [5] | Potency [6] | max response (CRL-7250) -11.6% | max response (HEK293) -0.0326% | outcome (HaCat) | max response (NIH3T3) 1.01% | Potency (C33A) | Potency (CASKI) | Potency (Es-2) | Potency (HeLa) | Potency (Hek293T) | Potency (OV90) | Potency (PA-1) | Potency (Tov-21-G) | Potency (Tov112D)

COc1cc(N2CCN(C)CC2)ccc1N
inactive: Potency [1] | Potency [3] | Potency [4] | outcome [5] | Potency [6] | max response (CRL-7250) 0.376% | max response (HEK293) -21.4% | max response (HaCat) 1.34% | max response (NIH3T3) -6.74% | Potency (C33A) | Potency (CASKI) | Potency (Es-2) | Potency (HeLa) | Potency (Hek293T) | Potency (OV90) | Potency (PA-1) | Potency (Tov-21-G) | Potency (Tov112D)

CO[C@@H]1[C@H](O)[C@@H](O[C@@H]2C[C@H]3CC[C@@H]4C(CC[C@]5(C)[C@@H](C6=CC(=O)OC6)CC[C@]45O)[C@@]3(C)[C@H](O)C2)O[C@H](C)[C@@H]1O (some centres not stated)
active: Potency [1] 252 nM | Potency [2] 89.3 nM | Potency [7] 159 nM | Potency (CRL-7250) 112 nM | Potency (HEK293) 224 nM | Potency (HaCat) 1780 nM | Potency (C33A) 199 nM | Potency (CASKI) 1260 nM | Potency (Es-2) 178 nM | Potency (HeLa) 199 nM | Potency (Hek293T) 224 nM | Potency (OV90) 1000 nM | Potency (PA-1) 199 nM | Potency (Tov-21-G) 178 nM | Potency (Tov112D) 89.1 nM
inactive: Potency [3] | Potency [4] | outcome [5] | Potency [6] | max response (NIH3T3) 3.09%

Oc1ccc2c3c1O[C@H]1c4[nH]c5c(N=C=S)cccc5c4C[C@@]4(O)[C@@H](C2)N(CC2CC2)CC[C@]314
inactive: Potency [3] | Potency [4] | outcome [5] | Potency [6] | max response (CRL-7250) 1.1% | max response (HEK293) -0.6% | outcome (HaCat) | max response (NIH3T3) -11% | Potency (C33A) | Potency (CASKI) | Potency (Es-2) | Potency (HeLa) | Potency (Hek293T) | Potency (OV90) | Potency (PA-1) | Potency (Tov-21-G) | Potency (Tov112D)

CC(=O)O[C@H]1CN2CCC1CC2
inactive: Potency [1] | Potency [2] | Potency [7] | Potency [3] | Potency [4] | outcome [5] | Potency [6] | max response (CRL-7250) -2.3% | max response (HEK293) -3.42% | max response (HaCat) 1.98% | max response (NIH3T3) 1.29% | Potency (C33A) | Potency (CASKI) | Potency (Es-2) | Potency (HeLa) | Potency (Hek293T) | Potency (OV90) | Potency (PA-1) | Potency (Tov-21-G) | Potency (Tov112D)

COc1ccc(CN(C(=O)[C@@H](N)Cc2c(C)cc(C(N)=O)cc2C)[C@@H](C)c2ncc(-c3ccccc3)[nH]2)cc1C(=O)O
inactive: Potency [1] | Potency [2] | Potency [7] | Potency [3] | Potency [4] | Potency [6] | max response (CRL-7250) -8.53% | max response (HEK293) -8.03% | max response (HaCat) 1.02% | max response (NIH3T3) -6.08% | Potency (C33A) | Potency (CASKI) | Potency (Es-2) | Potency (HeLa) | Potency (Hek293T) | Potency (OV90) | Potency (PA-1) | Potency (Tov-21-G) | Potency (Tov112D)

Cc1c(N2C(=O)[C@@H]3[C@H](O)CCN3C2=O)ccc(C#N)c1Cl
inactive: Potency [1] | Potency [2] | Potency [7] | Potency [3] | Potency [4] | outcome [5] | Potency [6] | max response (CRL-7250) -13.8% | max response (HEK293) -6.16% | outcome (HaCat) | max response (NIH3T3) -8.96% | Potency (C33A) | Potency (CASKI) | Potency (Es-2) | Potency (HeLa) | Potency (Hek293T) | Potency (OV90) | Potency (PA-1) | Potency (Tov-21-G) | Potency (Tov112D)

CS[C@]1(CO)C(=O)N2[C@H]3C(=CC=C[C@@H]3O)C[C@@]2(SC)C(=O)N1C
inactive: Potency [1] | Potency [2] | Potency [7] | Potency [3] | Potency [4] | Potency [6] | outcome (CRL-7250) | max response (HEK293) -12.6% | max response (HaCat) 0.502% | max response (NIH3T3) -3.97% | Potency (C33A) | Potency (CASKI) | Potency (Es-2) | Potency (HeLa) | Potency (Hek293T) | Potency (OV90) | Potency (PA-1) | Potency (Tov-21-G) | Potency (Tov112D)
